Measured values reported in article PMC4336329 (PLoS ONE, 2015).
The campaign covered roughly 310,000 compounds. About 14,000 (4.5%) showed an effect of 50% or more. Effects have a minus sign here. What follows is part of a selection rich in strong results, with near analogues and random picks from the rest.

Target: human ether-à-go-go-related gene (hERG) potassium channel (human, UniProt Q12809)
Assay: primary screen, population patch clamp on CHO cells stably expressing hERG; higher = less effect of the substance
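Also: peak tail current of the secondary pulse compared with the same well before compound.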

Chain of human ether-à-go-go-related gene (hERG) potassium channel (Q12809 whole entry, looked up): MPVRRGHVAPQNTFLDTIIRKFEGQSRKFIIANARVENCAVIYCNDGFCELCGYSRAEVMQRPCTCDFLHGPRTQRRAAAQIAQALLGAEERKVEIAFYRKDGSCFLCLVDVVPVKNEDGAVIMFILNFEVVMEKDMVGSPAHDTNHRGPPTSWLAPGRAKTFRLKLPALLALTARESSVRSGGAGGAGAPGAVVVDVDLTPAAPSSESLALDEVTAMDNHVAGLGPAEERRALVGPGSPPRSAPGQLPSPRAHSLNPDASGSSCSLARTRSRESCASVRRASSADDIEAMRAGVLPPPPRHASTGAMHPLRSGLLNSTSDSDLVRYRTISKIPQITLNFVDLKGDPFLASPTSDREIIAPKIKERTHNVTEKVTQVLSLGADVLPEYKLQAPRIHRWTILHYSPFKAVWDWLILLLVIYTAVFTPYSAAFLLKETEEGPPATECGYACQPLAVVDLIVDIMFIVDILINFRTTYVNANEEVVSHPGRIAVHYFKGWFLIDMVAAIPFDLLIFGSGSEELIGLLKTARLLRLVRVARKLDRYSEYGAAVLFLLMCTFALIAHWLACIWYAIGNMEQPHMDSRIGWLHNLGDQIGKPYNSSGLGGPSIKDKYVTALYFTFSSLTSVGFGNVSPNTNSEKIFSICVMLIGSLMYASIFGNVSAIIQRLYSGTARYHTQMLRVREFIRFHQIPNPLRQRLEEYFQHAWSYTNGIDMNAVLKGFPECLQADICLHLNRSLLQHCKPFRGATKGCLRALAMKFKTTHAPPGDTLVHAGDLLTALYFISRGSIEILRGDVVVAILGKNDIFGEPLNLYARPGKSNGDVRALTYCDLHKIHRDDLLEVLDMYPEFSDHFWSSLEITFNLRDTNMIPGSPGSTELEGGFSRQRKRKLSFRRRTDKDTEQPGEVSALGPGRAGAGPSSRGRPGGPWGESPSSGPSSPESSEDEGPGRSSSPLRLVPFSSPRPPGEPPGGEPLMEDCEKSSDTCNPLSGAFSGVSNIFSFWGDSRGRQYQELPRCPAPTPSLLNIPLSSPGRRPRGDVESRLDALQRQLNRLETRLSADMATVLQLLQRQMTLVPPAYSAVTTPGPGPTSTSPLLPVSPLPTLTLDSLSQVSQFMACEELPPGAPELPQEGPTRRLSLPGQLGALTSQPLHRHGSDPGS

Structure (SMILES)	hERG current change (%, negative = inhibition) at 10uM
Cc1cccc(-n2c(SCC(N)=O)nnc2-c2ccco2)c1	-1.07%
CCCCNC(=O)CSc1nc2ccccc2n1S(=O)(=O)c1ccc(Br)cc1	-0.913%
O=C(O)c1ccc(S(=O)(=O)N2CCCc3ccccc32)cc1	19.7%
CCOC(=O)c1ccc(NC(=O)COc2ccccc2CNCCO)cc1	-24%
O=C(Nc1nccs1)c1cccc(NC(=O)C(F)(F)F)c1	-5.07%
O=C(O)c1ccccc1Sc1ncnc2sccc12	9.7%
CCOc1ccc2nc(NCCNC(=O)C(C)(C)C)c(C)cc2c1	-46.1%
CCOc1ccc(-n2cc(C(=O)N3CCN(C)CC3)c3cc(OC)c(OC)cc3c2=O)cc1	4.98%
O=C(Nc1ccc(Cl)cn1)C1CCCN(c2ncnc3c2nc2n3CCCCC2)C1 (stereo not drawn)	-57.7%
COc1ccc(C(=O)Nc2nc3c(s2)CCCC3)cc1S(=O)(=O)N1CCCc2ccccc21	-2.36%
CC(=O)Nc1ccc2nc(CN3CCC(CO)(CCc4ccccc4)CC3)ccc2c1	-68.2%
CCOc1ccc(CC(=O)NC2CCN(Cc3ccccc3)CC2)cc1	-6.23%
Cc1cc(C(F)F)n2nc(C(=O)Nc3sc4c(c3C(N)=O)CCC4)nc2n1	-60.9%
CCOC(=O)C1=C(C)N(CC(C)C)C(=O)/C1=C\c1ccc(OCC(=O)Nc2ccccc2)cc1	-9.9%
O=C(NCCc1ccc(Cl)cc1)C1=CC=CN2CCS(=O)(=O)N=C12	-9.31%
Cc1c(C(=O)N2CCC3(CC2)OCCO3)sc2ncnc(N3CCN(c4ccccn4)CC3)c12	-44.2%
COc1ccc(CN2CCN(CCCc3ccccc3)C(CCO)C2)c(O)c1 (stereo not drawn)	-83.1%
CCC(Cc1c(I)cc(I)c(N)c1I)C(=O)O (stereo not drawn)	-0.155%
Cc1cnc(=O)[nH]c1SCc1ccc([N+](=O)[O-])cc1	-70.1%
Cc1ccc(S(=O)(=O)N(C)C)cc1NC(=O)C(C)Sc1ccccc1 (stereo not drawn)	-6.74%
Cl.O=[N+]([O-])c1ccccc1OCCCN1CCc2ccccc2C1	-49.7%
CN(CC(=O)NC1CC(C)(C)NC(C)(C)C1)S(=O)(=O)c1ccc(Br)cc1	-2.22%
CCN(CC)C(=O)N1CCC(NC(=O)c2ccccc2)CC1	12.6%

Structure (SMILES)	hERG current change (%, negative = inhibition) at 10uM
O=C(c1ccc2nsnc2c1)N1CCN(c2ccc([N+](=O)[O-])cc2)CC1	-75.5%
COc1cc(C(=O)N2CCN(c3ccccc3Cl)CC2)ccc1OCC(=O)N1CCOCC1	-28.6%
COc1ccccc1OCc1ccc(C(=O)Nc2ccccc2)cc1	11.1%
Cc1cc(C)c(NC2=NS(=O)(=O)c3ccccc32)c(C)c1	-10.9%
C[N+]1(CC(O)COc2ccccc2)CCN(C(=O)c2ccc([N+](=O)[O-])cc2)CC1.[I-] (stereo not drawn)	-9.95%
OC(c1ccc(F)cc1)(c1ccc(F)cc1)[C@@H]1CCCN1	7.57%
Nc1[nH]nc2nc3ccccc3cc12	23%
Oc1ccccc1CNc1nc2ccccc2n1CCN1CCCCC1	-2.31%
O=C(NC(=S)NC1CCCCC1)c1ccccc1	1.5%
COc1ccc(C(=O)NCC(C)NC(=O)c2ccc(OC)c(Br)c2)cc1Br (stereo not drawn)	4.83%
Cc1ccccc1-c1nc(C#N)c(NCc2ccco2)o1	-57.2%
CCn1cc(CN2CCCC(C(=O)c3cccc(OC)c3)C2)c(C)n1 (stereo not drawn)	-21.3%
CCC1Oc2ccc(C)cc2N(CC(=O)NCCCN2CCN(Cc3ccccc3)CC2)C1=O (stereo not drawn)	-53.9%
CCCCNCC(O)(c1ccc(Cl)cc1)c1ccc(Cl)cc1	-68%
COc1cccc(CC2(CO)CCCN(Cc3ccc(OC)c(C)c3OC)C2)c1 (stereo not drawn)	-77.6%
CCCC(=O)N1CCN(Cc2nc3cc([N+](=O)[O-])ccc3n2C)CC1	-36.8%
Cc1nc2ccc(Cl)cc2c(=O)n1-c1ccccc1Cl	5.06%
CC1=C(C(=O)OCc2ccccc2)C(c2ccsc2)C(C#N)=C(N)O1 (stereo not drawn)	-6.93%
Cc1ccc(C)c(CSC2=NCCN2C(=O)Cc2ccc([N+](=O)[O-])cc2)c1	-4.06%
COc1ccc(-c2nc3ccccc3c(C(=O)Nc3ccc(S(=O)(=O)Nc4cc(C)on4)cc3)c2C)cc1	-7.09%
Cc1c(C)n2c(SCC(=O)N3CCC(C)CC3)nnc2[nH]c1=O	15.3%
COC(=O)C1=C(C)Nc2ncnn2C1c1cccnc1 (stereo not drawn)	2.93%
